40 molecules from PubChem BioAssay (EPA / NIEHS) can be followed below.

Active and inactive are the calls of the source. Rule for the calls: active = hit-call score of the fitted dose curve at least 0.9, where 1 is the maximum; inactive = score below 0.9.

This experiment can be described thus: ATG_TAL_CIS: Attagene CIS-FACTORIAL HepG2 Assay for human TAL Basal Promoter (AID 2282966). The settings on record: HepG2 Attagene cis-factorial TAL promoter reporter; actives raise or lower the signal. How it is done:
ATG_CIS is a cell-based, multiplexed-readout assay that uses HepG2, a human liver cell line, with measurements taken at 24 hours after chemical dosing in a 24-well plate.ATG_TAL_CIS is one of 52 assay component(s) measured or calculated from the ATG_CIS assay. It is designed to make measurements of mRNA induction, a form of inducible reporter, as detected with fluorescence intensity signals by Reverse transcription polymerase chain reaction (RT-PCR) and Capillary electrophoresis technology.Data from the assay component ATG_TAL_CIS was analyzed into 1 assay endpoint. This assay endpoint, ATG_TAL_CIS, was analyzed with bidirectional fitting relative to DMSO as the negative control and baseline of activity. Using a type of inducible reporter, measures of mRNA for gain or loss-of-signal activity can be used to understand the background control at the transcription factor-level as they relate to the gene . Furthermore, this assay endpoint can be referred to as a secondary readout, because this assay has produced multiple assay endpoints where this one serves a background control function. To generalize the intended target to other relatable targets, this assay endpoint is annotated to the background measurement intended target family, where the subfamily is internal marker.
Human liver HepG2 cells are transiently transfected with multiple reporter transcription units (MRTUs) in 6-well plates using FuGene 6 reagent (Roche; 3 ml FuGene/1 mg DNA). The MRTU constructs are regulated by a cis-regulating element (promoter). […] A major difference between the CIS and TRANS system is that in CIS activities of endogenous TFs are measured, whereas the TRANS assay evaluates changes in activities of exogenous, chimeric NR-Gal4 proteins. […] At the end of 24 hour incubation, total RNA was isolated using TriZol reagent (Invitrogen). The isolated RNA is then reverse-transcribed using oligo(dT) primer and Mo-MLV reverse transcriptase (Invitrogen) with DNAse I (Ambion) treatment for 30 min. The one-tenth of the produced cDNA was amplified by PCR using Taq DNA polymerase (Invitrogen) and two reporter sequence-specific primers. The PCR products were fluorescently labeled by primer extension with 6-arboxyfluorescein (6-FAM) 5'-labeled reporter sequence-specific primer (2 min at 95 C, 20 s at 68 C and 10 min at 72 C) and these products were digested with 5U of HpaI (New England Biolabs) for 2h at 37 C. The fragments were purified using Qiaquick PCR columns (Qiagen), analyzed on an ABI 3130xL genetic analyzer (Applied Biosystems) with peak positions identified by using a set of X-rhodamine (ROX)-labeled MapMarker1000 molecular weight standards (BioVentures). The raw capillary electrophoresis data was processed using Attagraph software (Attagene).
With `Nc1ccc(Sc2ccc(N)cc2)cc1`, the molecule was classed as inactive.

`CC(Cc1ccc(OCC(=O)O)cc1)NCC(O)c1csc(C(F)(F)F)n1` (stereo not given): the outcome was inactive.

Take `C=CC(=O)OCC(CC)(COC(=O)C=C)COC(=O)C=C`: the molecule was classed as inactive.

For `Cc1ccc([N+](=O)[O-])cc1C`, the outcome was inactive.

Regarding `CC(C)(C)OOC(C)(C)C`, the outcome was inactive.

For `ClC1=C(Cl)C2(Cl)C3C(Cl)C(Cl)CC3C1(Cl)C2(Cl)Cl` (stereo not given), the molecule was called inactive.

For the molecule `CCCCOCCOP(=O)(OCCOCCCC)OCCOCCCC`, the call was inactive.

In the case of `O=c1ssc(Cl)c1Cl`, the result was inactive.

Regarding `CC(C)(C)c1ccccc1OP(=O)(Oc1ccccc1)Oc1ccccc1`, the outcome was inactive.

As for `O=C(O)C(F)(F)C(F)(F)C(=O)O`, the outcome was inactive.

As for `O=P1(N(CCCl)CCCl)NCCCO1` (stereo not given), the outcome was inactive.

For `CC(C)Nc1ccc(Nc2ccccc2)cc1`, the call was inactive.

As for `CCCN(CCC)c1c([N+](=O)[O-])cc(C(C)C)cc1[N+](=O)[O-]`, the molecule was classed as inactive.

Consider `CC(=O)c1ccc(-c2ccccc2)cc1`, for which the molecule was called inactive.

For `O=C(O)C(Cl)Cl`, the call was inactive.

Regarding `c1ccc2c(c1)Nc1ccccc1S2`, the call was inactive.

With `O=C(O)C(F)(F)OC(F)(F)C(F)(F)OC(F)(F)C(=O)O`, the molecule was classed as inactive.

For `CCCCc1ccccc1`, the molecule was classed as inactive.

As to `Cc1c([N+](=O)[O-])cc2c(c1[N+](=O)[O-])C(C)(C)CC2(C)C`, the call was inactive.

With `CCCCc1ccc(O)cc1`, the molecule was classed as inactive.

As to `CC(Cl)CN(C)C` (stereo not given), the outcome was inactive.

`CCOP(=S)(OCC)SCSc1ccc(Cl)cc1`: the result was inactive.

With `CC1(C)CN=C(NN=C(/C=C/c2ccc(C(F)(F)F)cc2)/C=C/c2ccc(C(F)(F)F)cc2)NC1`, the concentration at half-maximal activity (AC50) (usually the concentration giving half of the maximal activity seen) was 4.22 µM (active).

Take `O=C(O)C(F)(F)OC(F)(F)C(F)(F)OC(F)(F)F`: the result was inactive.

For the molecule `CCOC(=O)c1ccccc1N`, the call was inactive.

Turning to `OCC1CO1` (stereo not given), the outcome was inactive.

`O=P(Oc1ccccc1)(Oc1ccccc1)Oc1ccccc1`: the outcome was inactive.

For `Cc1ccc(N)cc1N`, the result was inactive.

On to `O=C(O)C1C(C(=O)O)C2(Cl)C(Cl)=C(Cl)C1(Cl)C2(Cl)Cl` (stereo not given), for which the call was inactive.

Turning to `CC(=O)CCc1ccc2c(c1)OCO2`, the molecule was classed as inactive.

Regarding `COP(N)(=S)OC`, the molecule was called inactive.

Take `N#C/C=C/c1ccccc1`: the call was inactive.

In the case of `O=P(OCC(Br)CBr)(OCC(Br)CBr)OCC(Br)CBr` (stereo not given), the molecule was called inactive.

As to `O=c1[nH]c2ccccc2c(=O)o1`, the molecule was called inactive.

As to `c1nc[nH]n1`, the molecule was classed as inactive.

In the case of `CC(C)(C)N(NC(=O)c1ccc(Cl)cc1)C(=O)c1ccccc1`, the molecule was called inactive.

As to `CCCCN(CC)C(=O)SCCC`, the call was inactive.

With `O=[N+]([O-])c1ccccc1`, the result was inactive.

Regarding `Nc1ccc(Cl)cc1`, the molecule was classed as inactive.

For the molecule `CC1=C(C(=O)Nc2ccccc2)S(=O)(=O)CCO1`, the outcome was inactive.
